From the supplement of paper PMC8728848
Shown is part of a subset that was picked to be rich in the strongest signals.

How the values were obtained:
Assay in all cases: glycan array binding signal (z-score within array); higher = stronger binding
Conditions in all cases: glycan notation: IUPAC condensed, linker removed; mutation: E227G
[1] = target: Fuc(a1-2)Gal(b1-3)GalNAc(a1-3)[Fuc(a1-2)]Gal(b1-4)Glc
Method in brief: (§1)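 Glycan array data were curated from 3228 arrays in the Consortium for Functional Glycomics database and kept only where the protein sequence was available. Glycan names were converted to IUPAC-condensed notation, and columns mapping to the same glycan were averaged. The binding signal is a within-array Z-score, averaged across arrays of the same protein sequence at different concentrations or buffers and across linkers. Negative Z-scores can be read as non-binding.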

[2] = target: Fuc(a1-2)Gal(b1-3)GlcNAc(b1-3)[Gal(b1-4)GlcNAc(b1-6)]Gal(b1-4)Glc
Method in brief: as §1

[3] = target: Fuc(a1-2)Gal(b1-3)[Fuc(a1-4)]GlcNAc(b1-2)Man(a1-3)[Fuc(a1-2)Gal(b1-3)[Fuc(a1-4)]GlcNAc(b1-2)Man(a1-3)]Man(b1-4)GlcNAc(b1-4)GlcNAc
Method in brief: as §1

Fuc(a1-2)Gal(b1-4)Glc = target: Fuc(a1-2)Gal(b1-4)Glc
Method in brief: as §1

[4] = target: Fuc(a1-2)Gal(b1-4)GlcNAc(b1-2)Man
Method in brief: as §1

[5] = target: Fuc(a1-2)Gal(b1-4)[Fuc(a1-3)]GlcNAc(b1-2)Man(a1-3)[Fuc(a1-2)Gal(b1-4)[Fuc(a1-3)]GlcNAc(b1-2)Man(a1-6)]Man(b1-4)GlcNAc(b1-4)[Fuc(a1-6)]GlcNAc
Method in brief: as §1

[6] = target: Fuc(a1-2)Gal(b1-4)[Fuc(a1-3)]GlcNAc(b1-3)GalNAc
Method in brief: as §1

Fuc(a1-2)[Gal(a1-3)]Gal = target: Fuc(a1-2)[Gal(a1-3)]Gal
Method in brief: as §1

[7] = target: Fuc(a1-2)[Gal(a1-3)]Gal(b1-4)GlcNAc(b1-2)Man(a1-3)[Fuc(a1-2)[Gal(a1-3)]Gal(b1-4)GlcNAc(b1-2)Man(a1-6)]Man(b1-4)GlcNAc(b1-4)[Fuc(a1-6)]GlcNAc
Method in brief: as §1

[8] = target: Fuc(a1-2)[Gal(a1-3)]Gal(b1-4)GlcNAc(b1-3)[Fuc(a1-2)[Gal(a1-3)]Gal(b1-4)GlcNAc(b1-6)]GalNAc
Method in brief: as §1

[9] = target: Fuc(a1-2)[GalNAc(a1-3)]Gal(b1-3)GalNAc(b1-3)Gal(a1-4)Gal(b1-4)Glc
Method in brief: as §1

[10] = target: Gal(a1-3)Gal(b1-3)GlcNAc(b1-2)Man(a1-3)[Gal(a1-3)Gal(b1-3)GlcNAc(b1-2)Man(a1-6)]Man(b1-4)GlcNAc(b1-4)GlcNAc
Method in brief: as §1

[11] = target: Gal(a1-4)Gal(b1-3)GlcNAc(b1-2)Man(a1-3)[Gal(a1-4)Gal(b1-3)GlcNAc(b1-2)Man(a1-6)]Man(b1-4)GlcNAc(b1-4)GlcNAc
Method in brief: as §1

Gal(b1-2)Gal = target: Gal(b1-2)Gal
Method in brief: as §1

Gal(b1-3)Gal(b1-4)GlcNAc = target: Gal(b1-3)Gal(b1-4)GlcNAc
Method in brief: as §1

Gal(b1-3)GalNAc = target: Gal(b1-3)GalNAc
Method in brief: as §1

[12] = target: Gal(b1-3)GalNAc(b1-4)Gal(b1-4)Glc
Method in brief: as §1

[13] = target: Gal(b1-3)GlcNAc(b1-2)Man(a1-3)[Gal(b1-3)GlcNAc(b1-2)Man(a1-6)]Man(b1-4)GlcNAc(b1-4)GlcNAc
Method in brief: as §1

[14] = target: Gal(b1-3)GlcNAc(b1-3)GalNAc
Method in brief: as §1

[15] = target: Gal(b1-3)GlcNAc(b1-6)Gal(b1-4)GlcNAc
Method in brief: as §1

Gal(b1-3)GlcNAc6S = target: Gal(b1-3)GlcNAc6S
Method in brief: as §1

[16] = target: Gal(b1-3)[Fuc(a1-4)]GlcNAc
Method in brief: as §1

[17] = target: Gal(b1-3)[Neu5Ac(a2-6)]GalNAc
Method in brief: as §1

Gal(b1-4)Glc6S = target: Gal(b1-4)Glc6S
Method in brief: as §1

[18] = target: Gal(b1-4)GlcNAc(b1-2)Man(a1-6)Man(b1-4)GlcNAc(b1-4)GlcNAc
Method in brief: as §1

[19] = target: Gal(b1-4)GlcNAc(b1-3)Gal(b1-4)GlcNAc(b1-2)Man(a1-3)[Gal(b1-4)GlcNAc(b1-3)Gal(b1-4)GlcNAc(b1-2)Man(a1-6)]Man(b1-4)GlcNAc(b1-4)[Fuc(a1-6)]GlcNAc
Method in brief: as §1

[20] = target: Gal(b1-4)GlcNAc(b1-3)Gal(b1-4)GlcNAc(b1-3)Gal(b1-4)GlcNAc(b1-3)Gal(b1-4)GlcNAc(b1-2)Man(a1-3)[Gal(b1-4)GlcNAc(b1-3)Gal(b1-4)GlcNAc(b1-3)Gal(b1-4)GlcNAc(b1-3)Gal(b1-4)GlcNAc(b1-2)Man(a1-6)]Man(b1-4)GlcNAc(b1-4)GlcNAc
Method in brief: as §1

Gal3S6S(b1-4)GlcNAc6S = target: Gal3S6S(b1-4)GlcNAc6S
Method in brief: as §1

Gal6S(b1-3)GlcNAc = target: Gal6S(b1-3)GlcNAc
Method in brief: as §1

Gal6S(b1-3)GlcNAc6S = target: Gal6S(b1-3)GlcNAc6S
Method in brief: as §1

Gal6S(b1-4)Glc6S = target: Gal6S(b1-4)Glc6S
Method in brief: as §1

Gal6S(b1-4)GlcNAc6S = target: Gal6S(b1-4)GlcNAc6S
Method in brief: as §1

[21] = target: GalNAc(b1-4)GlcNAc(b1-2)Man(a1-3)[GalNAc(b1-4)GlcNAc(b1-2)Man(a1-6)]Man(b1-4)GlcNAc(b1-4)GlcNAc
Method in brief: as §1

GalNAc(b1-6)GalNAc = target: GalNAc(b1-6)GalNAc
Method in brief: as §1

B1: Epa1-NP-mutant-E227G (Candida glabrata), Q6VBJ0 (protein)
chain: MILNPALFLNKCVCIYTTLILLLLTNGGYATSSNDISLASKDPTTFPLGCSPDITTPKKGLSMELYSYDFRKKGSYPCWDAAYLDPNYPRTGYKSHRLLAKVDGVTGNINFYYHATKGCTPQLGHLPASYNYPKPLTMTNFTMLLYGYFRPKVTGFHTFTISADDLLFVNFGAGNAFDCCRRDSSADHFGNYQAYAIWGSKTAKDELTVHLDAGVYYPIRLFYNNRGYDGALSFTFKTESNENTVSDFSEYFFSLDDTEEGCPGLISYDSSCASVKTSKIIGIDYHTETPNENLVPITKTIYHLGIPCTGTTTTPLCGSGFYDPLANKCVTINTSSTSSVTKTTSHTTSKEVSFHSSISSQKTLIPKSIPSPYGPIKSQSIPTEMETSSEISSSEYAFSDVISTPSHSPYTKKHSSLNSSSYTSTVIHSLTSYSISQGIFSTSLSEQNITSKSSTDKFSTATSMSNNITQSSIIISQFSTNNENYTTTSMHTSSDKISTETLNNSISTTTSILFSNSSTILKNNTTIISSDKDTHYHPVNPTIVCSTNKTEIICASITQPSISNSNNHWSSSVLKFNSTTVRSTLPSSAGSNETSINVPFSSSTESNTSTSSTSTSNSKMVRSTLPSSAGSNETSISVPFSSSTESNTSTSSTSTSNSKMVRSTLPSSAGSNETSINVPFSSSTESNTSTSSTSTSNSKTVRSTPFSSAGIIMTSLSQRNNKSASSYASSNSKCYNTADSCRKVHSTPSYLLTSSYTSEGVDYDCSLVSTKLKINDTNCVNNKHTTKSCLKTSVTTTIPTLEIKTARKSSSNTIGLHSYPTSSPNKSISSAPIIGYISSFKTIKTASPSYQTSDLTTITTITSLNNPGSTAVENTHESNDKSRKTSSNDISSKHSVIKETKDAVESSNKSHQTNTLKCSSIIIASSSHNSYESLGGTTLTLTLSKVYSPQNNDTLPFLEISEVNPSRTVLPESSKMMQYLTSTEERNKTARNTIATNIVSISTFHFEGEGNAIRMGYTQLLLMLIGIIVMNIGT
B1 was tested, and the “glycan array binding signal (z-score)” value [1] was -0.144, the “glycan array binding signal (z-score)” value [2] was -0.113 and the “glycan array binding signal (z-score)” value [3] was -0.037. The “glycan array binding signal (z-score)” value (Fuc(a1-2)Gal(b1-4)Glc) was -0.104, the “glycan array binding signal (z-score)” value [4] was -0.202 and the “glycan array binding signal (z-score)” value [5] was -0.014. For the same binder, the “glycan array binding signal (z-score)” value [6] was 0.012, the “glycan array binding signal (z-score)” value (Fuc(a1-2)[Gal(a1-3)]Gal) was -0.147 and the “glycan array binding signal (z-score)” value [7] was -0.133. For the same binder, the “glycan array binding signal (z-score)” value [8] was -0.138, the “glycan array binding signal (z-score)” value [9] was -0.175 and the “glycan array binding signal (z-score)” value [10] was 0.258. For the same binder, the “glycan array binding signal (z-score)” value [11] was -0.089, the “glycan array binding signal (z-score)” value (Gal(b1-2)Gal) was -0.17 and the “glycan array binding signal (z-score)” value (Gal(b1-3)Gal(b1-4)GlcNAc) was 1.84. The “glycan array binding signal (z-score)” value (Gal(b1-3)GalNAc) was 1.39, the “glycan array binding signal (z-score)” value [12] was 4.13 and the “glycan array binding signal (z-score)” value [13] was 1.06. The “glycan array binding signal (z-score)” value [14] was -0.236, the “glycan array binding signal (z-score)” value [15] was 4.84 and the “glycan array binding signal (z-score)” value (Gal(b1-3)GlcNAc6S) was 2.52. For the same binder, the “glycan array binding signal (z-score)” value [16] was -0.184, the “glycan array binding signal (z-score)” value [17] was 1.35 and the “glycan array binding signal (z-score)” value (Gal(b1-4)Glc6S) was 7.04. The “glycan array binding signal (z-score)” value [18] was -0.117, the “glycan array binding signal (z-score)” value [19] was 0.016 and the “glycan array binding signal (z-score)” value [20] was -0.21. For the same binder, the “glycan array binding signal (z-score)” value (Gal3S6S(b1-4)GlcNAc6S) was 0.516, the “glycan array binding signal (z-score)” value (Gal6S(b1-3)GlcNAc) was 0.07 and the “glycan array binding signal (z-score)” value (Gal6S(b1-3)GlcNAc6S) was 3.58. The “glycan array binding signal (z-score)” value (Gal6S(b1-4)Glc6S) was 13, the “glycan array binding signal (z-score)” value (Gal6S(b1-4)GlcNAc6S) was 12.7 and the “glycan array binding signal (z-score)” value [21] was -0.164. For the same binder, the “glycan array binding signal (z-score)” value (GalNAc(b1-6)GalNAc) was -0.146.
